Among all 75,000 compounds or so, about 35 (0.05%) were called active. The call rests on the fitted dose curve; in most records, active means well fitted inhibition curve with a large enough effect; inconclusive means small, poorly fitted or top-dose-only effect; inactive means no such curve, though single readings can be large or run the other way. For the sample, actives were picked, then their nearest neighbours and some compounds at random.
target: Breast cancer type 1 susceptibility protein (Homo sapiens) (UniProt P38398); assay: qHTS Assay for Inhibitors of BRCT-Phosphoprotein Interaction (Green Fluorophore); details: BRCA1 BRCT-phosphopeptide binding, green fluorescence polarization; series mostly up to 76.9 µM;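 further: plate controls were peptide without protein for full effect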
Experimental: NIH Molecular Libraries Screening Centers Network [MLSCN]
NIH Chemical Genomics Center [NCGC]
PI Name: Natarajan, Amarnath; University of Texas
A complex of BRCT (C-terminal portion of BRCA1, MW ~35 kDa, His-tagged) and fluorescently labeled pBACH1 phosphorylated 10 aa peptide fragment of BACH1, a helicase implicated in DNA repair, is incubated with library members. Inhibitors of BRCT-pBACH1 binding are detected by a decrease in the fluorescence polarization (FP) of the fluorophore. In order to minimize the effect of fluorescence artifacts and to increase the overall robustness of the screen, the compound library members were incubated in separate reactions with fluorescein labeled probe-protein complexes. Protein and labeled probes were supplied by Dr. Amarnath Natarajan, Department of Pharmacology and Toxicology, University of Texas Medical Branch Galveston, TX.
Assay Buffer: 16mM Na2HPO4, 4 mM NaH2PO4, 150 mM NaCl, 1 mM EDTA, 1 mM DTT, 0.02% NaN3, and 0.01% Tween 20 at pH 7.3.
100 nM labeled decapeptide/250 nM protein in columns 1, 2, 5 - 48. Titration of unlabeled decapeptide control (from 10 mM, then 1:2 dilution in duplicate) pin-transferred to column 2, rows 1 to 16. Column 1 is neutral.
Three uL of reagents were dispensed to 1536-well Greiner black solid-bottom plates. Compounds and controls (23 nL) were transferred
via Kalypsys PinTool. The plates were incubated for 12 min at room temperature, and then read on ViewLux (Perkin-Elmer) High throughput CCD imager using FITC for the fluorescein-labeled decapeptide probe polarization filter sets. During dispense, reagent bottles were kept submerged into 4 deg C water bath and all liquid lines were covered with aluminum foil to minimize probe and protein degradation. All screening operations were performed on a Kalypsys robotic system (Kalypsys, Inc., San Diego, CA) containing one RX-130 and two RX-90 anthropomorphic robotic arms. The timing and order of assay plates passing through the screening system were adjusted such that each compound library plate was assayed against the fluorescein- and rhodamine-labeled assay systems at immediately adjacent time points.

Chain of Breast cancer type 1 susceptibility protein (Homo sapiens) (P38398 whole entry, looked up): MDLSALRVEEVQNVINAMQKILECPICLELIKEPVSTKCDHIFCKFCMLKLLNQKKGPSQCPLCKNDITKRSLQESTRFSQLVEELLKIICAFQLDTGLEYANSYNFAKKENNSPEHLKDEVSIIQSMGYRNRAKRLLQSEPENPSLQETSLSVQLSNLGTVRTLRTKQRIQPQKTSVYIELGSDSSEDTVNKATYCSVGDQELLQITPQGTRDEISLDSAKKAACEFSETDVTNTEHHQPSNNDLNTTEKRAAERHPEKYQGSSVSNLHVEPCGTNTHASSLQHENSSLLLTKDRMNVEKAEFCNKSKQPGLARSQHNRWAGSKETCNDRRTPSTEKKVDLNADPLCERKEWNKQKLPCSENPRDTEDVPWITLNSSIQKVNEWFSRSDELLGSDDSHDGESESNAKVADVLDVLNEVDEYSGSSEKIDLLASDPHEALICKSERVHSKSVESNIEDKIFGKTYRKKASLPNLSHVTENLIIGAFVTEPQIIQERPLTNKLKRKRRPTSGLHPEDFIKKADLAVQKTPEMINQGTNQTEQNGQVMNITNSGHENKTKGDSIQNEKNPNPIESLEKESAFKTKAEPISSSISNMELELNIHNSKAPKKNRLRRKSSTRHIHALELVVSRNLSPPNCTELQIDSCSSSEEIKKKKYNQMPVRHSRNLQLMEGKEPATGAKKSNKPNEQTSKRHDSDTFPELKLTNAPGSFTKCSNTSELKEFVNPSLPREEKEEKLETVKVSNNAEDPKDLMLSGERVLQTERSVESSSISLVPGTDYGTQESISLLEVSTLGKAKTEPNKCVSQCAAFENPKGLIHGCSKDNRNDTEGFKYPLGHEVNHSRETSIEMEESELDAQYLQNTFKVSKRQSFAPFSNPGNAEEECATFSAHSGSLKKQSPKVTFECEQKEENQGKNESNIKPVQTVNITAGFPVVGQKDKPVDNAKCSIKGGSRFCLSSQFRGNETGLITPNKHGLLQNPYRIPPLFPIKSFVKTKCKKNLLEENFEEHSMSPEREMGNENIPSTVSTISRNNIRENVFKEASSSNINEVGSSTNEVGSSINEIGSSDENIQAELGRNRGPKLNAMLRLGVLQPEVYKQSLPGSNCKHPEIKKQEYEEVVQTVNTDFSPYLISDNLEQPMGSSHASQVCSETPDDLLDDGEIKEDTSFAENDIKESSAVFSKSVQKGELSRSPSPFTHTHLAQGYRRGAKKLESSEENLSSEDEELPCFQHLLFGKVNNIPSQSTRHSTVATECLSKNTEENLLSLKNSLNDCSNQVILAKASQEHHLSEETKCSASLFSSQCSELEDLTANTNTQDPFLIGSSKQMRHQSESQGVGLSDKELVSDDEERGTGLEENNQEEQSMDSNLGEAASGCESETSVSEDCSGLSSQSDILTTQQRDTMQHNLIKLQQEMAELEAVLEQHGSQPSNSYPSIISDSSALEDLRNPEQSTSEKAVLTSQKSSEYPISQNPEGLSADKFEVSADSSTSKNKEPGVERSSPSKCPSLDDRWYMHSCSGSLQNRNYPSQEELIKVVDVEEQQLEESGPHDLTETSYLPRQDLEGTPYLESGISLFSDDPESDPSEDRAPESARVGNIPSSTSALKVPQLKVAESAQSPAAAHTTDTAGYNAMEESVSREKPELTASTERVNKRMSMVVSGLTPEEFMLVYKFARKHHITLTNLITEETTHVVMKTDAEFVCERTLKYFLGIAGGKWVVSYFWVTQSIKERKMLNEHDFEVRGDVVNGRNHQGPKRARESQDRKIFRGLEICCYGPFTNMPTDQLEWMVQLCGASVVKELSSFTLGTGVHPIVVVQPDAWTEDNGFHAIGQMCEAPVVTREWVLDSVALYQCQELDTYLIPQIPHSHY

SMILES	activity change, negative = inhibition
CN(CCOc1ccc(CC2SC(=O)NC2=O)cc1)c1ccccn1 (centres undefined)	-0.73% [at 3.08 µM] (inactive)
COc1ccc(-n2c(SCC(=O)OC(C)C)nnc2-c2ccccn2)cc1	inactive
COC(=O)[C@@H]1C[C@@]2(O)[C@H](O)[C@H](O)[C@H](O)C[C@H]2N1CC1CCCCC1	inactive
COc1cc2c(cc1O)C(SC)=NC(C)(C)C2	inactive
COC(=O)[C@@H]1C[C@@]2(O)[C@@H](O)[C@@H](O)[C@@H](O)C[C@H]2N1Cc1ccc(C)s1	inactive
O=C(NCCCN1CCOCC1)c1cc(-c2ccc(Cl)cc2)on1	inactive
C/C(=C\C(=O)c1ccccc1)Nc1cccc(O)c1	inactive
CC1CCN(c2nc3c(c(=O)[nH]c(=O)n3C)n2CCCc2ccccc2)CC1	inactive
CCOC(=O)Nc1ccccc1N1C(=O)c2ccccc2C1=O	inactive
CCN(CC)S(=O)(=O)c1ccc2nc(CSc3nnnn3-c3ccc(O)cc3)[nH]c2c1	inactive
Cc1ccc(OS(=O)Nc2cccc3nccnc23)cc1 (centres undefined)	inactive
O=C(NCc1ccc(Cl)cc1)c1cc2c(nc3sccn32)s1	inactive
CC(C)n1c(C(O)c2ccccc2)nc2ccccc21 (centres undefined)	inactive
CCC/C(O)=C1\C(=O)CC(C)(C)CC1=Nc1ccccc1OC	inactive
CCCOc1ccc(C2C(C(=O)c3ccc(C)o3)=C(O)C(=O)N2CCCn2ccnc2)cc1 (centres undefined)	inactive
O=C(Nc1cccc2c1CCCC2)C1CCN(C(=O)NC2CCCCC2)CC1	inactive
CC(=O)NC1CC2CCCC(C1)N2CC(=O)Nc1ccccc1 (centres undefined)	inactive
Cc1ccc(S(=O)(=O)NC(=O)NN2C[C@H]3CCC[C@@H]3C2)cc1	inactive
Cc1sc2c(c1C)c(=O)n(-c1ccccc1)c1nncn21	inactive
CCCc1nc2ccccc2c(=O)n1/N=C/c1ccc(O)c(O)c1	inactive

SMILES	activity change, negative = inhibition
COc1ccc(C2C3=C(CC(C)(C)CC3=O)Oc3ncn4nc(-c5cccnc5)nc4c32)cc1OC (centres undefined)	inactive
O=c1c(O)c(-c2ccc(O)cc2)oc2ccccc12	-3.22% [at 3.08 µM] (inactive)
COc1ccc(OC)c(C(=O)c2ccc(C(=O)O)cc2)c1	inactive
O=S(=O)(NCc1cccnc1)c1ccc(Br)s1	inactive
O=C(CN1CCN(C(=O)c2ccco2)CC1)Nc1ccc(Cl)c(C(F)(F)F)c1	inactive
CCCOC(=O)Cc1c(O)c2ccccc2[nH]c1=O	inactive
Cc1c2cnn(-c3ccccc3)c(=O)c2c(C)n1CCCC(=O)N1CCN(C)CC1	inactive
CCCC(=O)N1c2ccc(-c3csc(N)n3)cc2CC1C (centres undefined)	inactive
N#Cc1c(NC(=O)CSc2nc3ccccc3c(=O)n2Cc2ccco2)sc2c1CCCC2	inactive
CN1CCc2nc(-c3ccccc3)c(-c3ccccc3)cc2C1	-0.939% [at 15.4 µM] (inactive)
Nc1nnc(C2CCCC2)s1	inactive
COc1ccccc1-c1nc(NCc2cccs2)c2ccccc2n1	inactive
CCOc1ccc(Cn2nnc(C(=O)NCc3ccccc3)c2N)cc1	inactive
c1csc(-c2cn3c(n2)SCC3)c1	inactive
CCNc1nc(NCC)nc(N(C)n2cnnc2)n1	inactive
COC(=O)[C@@H]1C[C@H]2CC[C@H](O)C[C@H]2N1Cc1ccc(N2CCN(C)CC2)cc1	inactive
CCC1=C(OC(=O)N(CC)CC)N2C(=O)OC(=NCCc3c[nH]c4ccccc34)[C@]2(C)[C@H]2C1=CC[C@H]1C(=O)N(CC)C(=O)[C@H]12	inactive
Cn1c(=O)n(C)c2cc(CNc3ccc(N4CCOCC4)c(C(=O)O)c3)ccc21	inactive
S=c1[nH]nc(SCc2ccccc2Cl)c2[nH]cnc12	-0.607% [at 15.4 µM] (inactive)

From PubChem BioAssay AID875 (National Center for Advancing Translational Sciences (NCATS), 2007)
